{
  "source": "PubChem BioAssay (NCATS)",
  "note": "Results filed as inconclusive are left out. Where a call stands in place of a potency, no number is given. Active and inactive are the calls of the source. The call rests on the fitted dose curve; in most records, active means well fitted inhibition curve with a large enough effect; inconclusive means small, poorly fitted or top-dose-only effect; inactive means no such curve, though single readings can be large or run the other way. Potency means the concentration at half of the fitted maximal effect.",
  "data": [
    {"target": "Furin (Homo sapiens) (UniProt P09958)", "sequence (P09958 whole entry, looked up)": "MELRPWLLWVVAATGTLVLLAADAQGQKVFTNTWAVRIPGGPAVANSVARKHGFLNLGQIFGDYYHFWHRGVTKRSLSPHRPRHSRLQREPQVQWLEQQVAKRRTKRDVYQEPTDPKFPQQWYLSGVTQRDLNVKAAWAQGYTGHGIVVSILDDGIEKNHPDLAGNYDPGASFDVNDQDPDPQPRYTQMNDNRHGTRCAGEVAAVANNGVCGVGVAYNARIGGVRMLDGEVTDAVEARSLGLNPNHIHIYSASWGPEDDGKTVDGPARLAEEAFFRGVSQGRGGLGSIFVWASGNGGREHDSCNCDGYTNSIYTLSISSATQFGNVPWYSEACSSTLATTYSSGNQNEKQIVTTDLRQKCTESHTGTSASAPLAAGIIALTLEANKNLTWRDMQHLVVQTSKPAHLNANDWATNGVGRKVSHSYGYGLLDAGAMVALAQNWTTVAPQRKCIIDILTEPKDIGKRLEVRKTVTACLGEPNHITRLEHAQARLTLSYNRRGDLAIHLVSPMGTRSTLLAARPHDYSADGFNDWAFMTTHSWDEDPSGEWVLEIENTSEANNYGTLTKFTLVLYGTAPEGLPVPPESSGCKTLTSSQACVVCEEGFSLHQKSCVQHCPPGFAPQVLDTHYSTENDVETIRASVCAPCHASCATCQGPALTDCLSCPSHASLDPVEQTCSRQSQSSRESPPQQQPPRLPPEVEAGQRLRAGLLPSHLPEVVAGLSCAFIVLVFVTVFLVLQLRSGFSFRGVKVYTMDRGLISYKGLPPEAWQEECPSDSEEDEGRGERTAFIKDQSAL", "experiment": "Furin counterscreen qHTS for Zika virus inhibitors (AID 1347149); further: nearly all actives have a fitted effect of over 70% in size", "conditions": "furin enzymatic counterscreen, fluorogenic substrate; series mostly up to 57.5 µM", "in_short": "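Counterscreen measures cleavage of 2 microM BOC-RVRR-AMC, below its ~15 microM Km, by 5 nM full-length human furin at pH 7.0 after a 15-min compound preincubation. Inhibition derives from the 15-min fluorescence increase at 37C.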", "values": [
      {"compound": "CC1(C)CC=C(c2cnc3ccccc3c2)c2cc(C(=O)Nc3ccc(C(=O)O)cc3)ccc21", "Potency": "44.1 µM (active)"},
      {"compound": "CC(C)CC(c1c(O)c(C=O)c(O)c(C=O)c1O)C1CCC(C)(O)C2CC(C(C)(C)O)CCC12C", "note": "(configuration not stated)", "Potency": "inactive"},
      {"compound": "O=C(Nc1ccccc1)Nc1ccc(-c2ccc(C(=O)C3CCCC3C(=O)O)cc2)cc1", "note": "(configuration not stated)", "Potency": "55.5 µM (active)"},
      {"compound": "CCc1nnc(NS(=O)(=O)c2ccc(NC(=S)NC(=O)/C=C/c3ccc(F)cc3)cc2)s1", "Potency": "inactive"},
      {"compound": "COc1cccc(OC)c1-c1cc(C(=O)N[C@@H](CC(C)C)C(=O)O)nn1-c1ccnc2cc(Cl)ccc12", "Potency": "inactive"},
      {"compound": "CC(=O)OC12CC(C)C(OC(=O)c3ccccc3)C1/C=C(/C)C(OC(=O)c1ccccc1)CC(=O)C(C)(C)/C=C/C(C)C2=O", "note": "(configuration not stated)", "Potency": "inactive"},
      {"compound": "Cc1ccccc1NC(=O)Nc1ccc(CN2C(=O)N([C@@H](CC(C)C)C(=O)N[C@@H](CC(=O)O)c3ccccc3)C(=O)C2(C)C)cc1", "Potency": "inactive"}
    ]}
  ]
}
